Hits are enriched below; roughly 3.2% of the tested compounds scored in any of these assays.
mTORC1 inh: mTORC1 pathway inhibition measured by phospho-rpS6; Tsc2-/- p53-/- MEF, phospho-rpS6 immunofluorescence/PI, 24 h; Potency, µM (series often up to 38.3 µM), actives largely listed as inhibitors; 44,000 compounds, 0.78% hits; also: nearly all actives have a fitted effect of over 50% in size
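Immunofluorescence of rpS6 phosphorylation in Tsc2-/-, p53-/- MEFs after 24 h compound exposure, normalized to propidium iodide signal. Activity is expressed as % positive cells, thresholded with 7.5 nM rapamycin.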
p53null 39C kill: kills p53 null cells at the nonpermissive temperature. H1299 p53-null (neo) cells, 39C, ATPlite viability, 24 h. Potency, µM (top dose mostly 46.1 µM), most hits filed as cytotoxic. 55,000 compounds, 0.97% hits; also: nearly all actives have a fitted effect of over 50% in size
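ATP-luminescence viability readout (ATPlite, 20 min RT) after 24 hr compound treatment at 39C of H1299-neo or H1299-p53A138V cells; titration up to 46 uM; normalized to DMSO and 100 uM tamoxifen; Hill-fit AC50.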
PMP22 txn: modulates PMP22 transcription in S16 Schwann cells. S16 Pmp22-F2sN Schwann cells, FLuc/NLuc coincidence luminescence, 24 h. Potency, µM (series often up to 57.5 µM), actives largely listed as inhibitors. 43,000 compounds, 2% hits; active = clear falling dose curves in both reporters; inconclusive = both reporters move, but less clearly or upward; inactive = either reporter flat; the % is the NLuc reporter signal
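Schwann cells carrying the coincidence reporter were exposed to library compounds for 24 h at 37C, then lysed and read for FLuc and, after quenching, NLuc luminescence on a CCD imager.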
p53null 32C tox: selectivity test: cytotoxicity in p53 null cells, permissive temperature; H1299-neo p53 null cells, ATP luminescence, 24 h, 32C; 55,000 compounds, 0.62% hits; Potency, µM (top dose mostly 46.1 µM), hits mostly cytotoxic; also: nearly all actives have a fitted effect of over 55% in size
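Luminescent ATP readout gave cell viability of p53-null H1299-neo cells after a 24 h compound exposure at the permissive 32C. Titrations ran up to 46 uM, and AC50s were fitted with the standard Hill equation.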
S16 viability: S16 Schwann cell cytotoxicity; S16 Pmp22-F2sN Schwann cells (luciferase reporters placed in the Pmp22 gene) viability, CellTiter-Glo, 24 h; Potency, µM (top dose mostly 57.5 µM), actives largely listed as cytotoxic; 43,000 compounds, 0.48% hits; AID 1508642; also: nearly all actives have a fitted effect of over 65% in size
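S16 Schwann cells carrying the Pmp22-F2sN reporter, seeded in 1536-well format, were exposed to library compounds for 24 h at 37C. Viability was read as CellTiter-Glo luminescence after 15 min at room temperature.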
Large screens that a line does not name were inactive. Unless noted, calls follow the shape of the dose curve; as a rule, active = well fitted curve in the direction sought with a large enough effect; inconclusive = small, poorly fitted or top-dose-only effect, or another doubt; inactive = no such curve, though single readings can be large; an effect the other way counts as inactive or inconclusive.

CC(C)n1c(/C=C/c2ccccc2)nc2ccccc21	p53null 32C tox inconclusive (no result: mTORC1 inh, PMP22 txn, S16 viability)
CCN1CCN(CCCNC(=O)c2cnn(-c3ccc(C)cc3)c2C2CCN(C(=O)OC(C)(C)C)CC2)CC1	none
Cc1ccc(C)c(N2CCN(CCCNC(=O)c3cnn(-c4ccccc4Cl)c3C3CCN(C(=O)OC(C)(C)C)CC3)CC2)c1	mTORC1 inh inconclusive, p53null 39C kill 12.6µM, PMP22 txn inconclusive, S16 viability inconclusive
O=C(Cn1c(=O)n(-c2ccc(Cl)cc2)c(=O)c2c3c(sc21)CCC3)c1ccc(F)cc1	none
COc1ccc(NC(=O)Cn2cnc3ccc(S(=O)(=O)N4CCC(C)CC4)cc3c2=O)c(OC)c1	none (no result: p53null 39C kill, p53null 32C tox)
CCOCc1cc(CN2CCN(c3cccc(Cl)c3)CC2)c(O)c2ncccc12	mTORC1 inh 11.7µM, p53null 39C kill inconclusive, PMP22 txn 5.75µM, p53null 32C tox inconclusive, S16 viability inconclusive
Cc1cc(C)c2oc(-c3cccc(NC(=O)COc4ccc([N+](=O)[O-])cc4)c3)nc2c1	mTORC1 inh 20.7µM, PMP22 txn inconclusive
COc1ccc(NC(=O)CCn2c(=O)c3cccn3c3cccnc32)cc1Cl	none
CSc1ccc(CNC(=O)CCn2c(=O)c3cccn3c3ccc(F)cc32)cc1	none
O=C(NCCN1CCCCC1)c1ccc(Cn2c(SCc3ccc(F)cc3)nc3cccnc32)cc1	p53null 39C kill inconclusive, p53null 32C tox 15.8µM, S16 viability inconclusive
COCCCNC(=O)c1ccc(Cn2c(SCc3ccc(F)cc3)nc3cccnc32)cc1	p53null 39C kill 12.6µM, p53null 32C tox 10µM
COc1ccc(N2C(=O)CSC23C(=O)N(Cc2cccc(C(F)(F)F)c2)c2ccccc23)cc1 (configuration not stated)	PMP22 txn inconclusive
COc1ccc(/C=C(\C#N)c2nc(-c3cc4c(ccc5ccccc54)oc3=O)cs2)cc1O	PMP22 txn 8.91µM, S16 viability inconclusive
O=C(CCCn1c(=O)c2ccccc2n(CC(=O)Nc2ccc(F)cc2F)c1=O)NCc1ccccc1Cl	PMP22 txn inconclusive
COc1ccc(Oc2nc3c(c(=O)n(C)c(=O)n3C)n2Cc2ccc(Cl)cc2Cl)cc1	S16 viability inconclusive
COc1ccc(NC(=O)Cn2c(SCc3ccc(C)cc3)nc3cccnc32)cc1OC	p53null 39C kill 5.01µM, PMP22 txn inconclusive, p53null 32C tox 3.55µM
CCC(CC)C(=O)Nc1ccc(OCc2cc(=O)n3c4c(sc3n2)CCCC4)cc1	none
O=S(=O)(c1cccc(Cl)c1)n1c(/C=C/c2ccccc2Cl)nc2ccccc21	p53null 39C kill 2.82µM, PMP22 txn inconclusive, p53null 32C tox 1.26µM, S16 viability 12.6µM
COc1ccc(-c2nnc(SC(C)C(=O)O)o2)cc1 (configuration not stated)	p53null 39C kill 15.8µM, p53null 32C tox inconclusive
Cc1cccc(NC(=O)CSc2nc(-c3cccs3)cc(C(F)(F)F)c2C#N)c1	p53null 39C kill inconclusive, PMP22 txn 15µM, S16 viability inconclusive
Cc1ccc(S(=O)(=O)CC(=O)N2CCN(c3nc4c(F)cccc4s3)CC2)cc1	PMP22 txn inconclusive
CCc1c(C)sc2c1CCN(Cc1ccccc1C#N)C2c1ccccc1 (configuration not stated)	PMP22 txn inconclusive
COc1ccc(CC(=O)Nc2c(C(=O)N3CCN(c4ccccc4F)CC3)oc3ccccc23)cc1OC	PMP22 txn inconclusive
COc1ccc(-c2ccc(NS(=O)(=O)c3ccc(C(C)=O)cc3)cc2)nn1	none
COc1ccc(-c2nn(C)c3sc(C(=O)N4CCN(c5cc(Cl)ccc5C)CC4)cc23)cc1OC	S16 viability inconclusive
CC(C)OCc1cc(CN2CCN(c3ccccc3)CC2)c(O)c2ncccc12	mTORC1 inh inconclusive, p53null 39C kill 1.26µM, PMP22 txn 5.12µM, p53null 32C tox inconclusive, S16 viability inconclusive
COC(=O)C1=C(C)N=C2SCCC(=O)N2C1c1ccc(OCc2ccccc2)c(OC)c1 (configuration not stated)	none
Cc1cc(C)n(CCc2nc3c4ccccc4nc(SCc4ccc(F)cc4)n3n2)n1	none
O=C(CSc1nncn2c1cc1occc12)Nc1ccccc1C(F)(F)F	none
CCC(=O)NCCc1nc2cc(NC(=O)c3cccc(Br)c3)ccc2n1C	p53null 39C kill 10µM, p53null 32C tox 12.6µM
Cc1ccc(N2CCN(C(=O)C3CCC(CNS(=O)(=O)c4ccc(Br)s4)CC3)CC2C)cc1 (configuration not stated)	PMP22 txn inconclusive
Cc1ccc(C)c(N2CCN(CCCNC(=O)c3cnn(-c4ccc(F)cc4)c3C3CCN(C(=O)OC(C)(C)C)CC3)CC2)c1	mTORC1 inh inconclusive, p53null 39C kill 25.1µM, PMP22 txn inconclusive, S16 viability inconclusive
CCOc1ccc(NC(=O)c2cc(=O)c3ccc(C)c(C)c3o2)cc1	PMP22 txn inconclusive
CCCN(CCC)CC(O)Cn1cc(/C=C/C(=O)c2ccc(OCC)cc2)c2ccccc21 (configuration not stated)	mTORC1 inh inconclusive, p53null 39C kill 20µM, PMP22 txn inconclusive, p53null 32C tox inconclusive, S16 viability inconclusive
Cc1ccc(COC(=O)c2ccc(-c3nnn(Cc4ccc(C)cc4)n3)cc2)cc1	none
CSc1ccc(/C=C/c2nc3ccccc3n2S(=O)(=O)c2cccc(Cl)c2)cc1	p53null 39C kill 3.98µM, PMP22 txn inconclusive, p53null 32C tox 3.16µM, S16 viability inconclusive
CCOC(=O)c1cc2c(=O)n3ccccc3nc2n(CC(C)C)c1=NC(=O)C(C)(C)Oc1ccc(Cl)cc1	PMP22 txn inconclusive
Cc1ccc(/C=C/c2nc3ccccc3n2S(=O)(=O)c2ccc(Br)cc2)cc1	PMP22 txn inconclusive, p53null 32C tox 6.31µM, S16 viability inconclusive
CCOC(=O)c1ccc(Nc2nc3nonc3nc2Nc2cccc(C)c2C)cc1	p53null 39C kill inconclusive, PMP22 txn 10.6µM, S16 viability inconclusive
CCc1c(C)sc2c1CCN(Cc1ccccc1)C2c1ccccc1 (configuration not stated)	PMP22 txn 5.75µM, S16 viability inconclusive
COc1ccc(-c2cc(C(F)(F)F)nc(SCCC(=O)Nc3cc(C)ccc3O)n2)cc1	p53null 39C kill 11.2µM, PMP22 txn inconclusive
CN(C)c1ccc(C2C=C(c3ccccc3)Nc3nnnn32)cc1 (configuration not stated)	mTORC1 inh inconclusive, p53null 39C kill 7.94µM, PMP22 txn inconclusive, p53null 32C tox inconclusive
O=C(CSc1nc2c(c(=O)[nH]1)CN(Cc1ccc(F)cc1)CC2)Nc1cccc(C(F)(F)F)c1	PMP22 txn inconclusive, S16 viability 14.1µM
Cc1cccc(NC(=O)Cn2c(=O)n(CCc3ccccc3)c(=O)c3ccccc32)c1	PMP22 txn inconclusive
CCOc1ccc2oc(=O)cc(CN3CCN(c4ccccc4)CC3)c2c1	PMP22 txn inconclusive

Screening data (PubChem BioAssay)
